This note sets out measurements from PubChem BioAssay AID1745848 (National Center for Advancing Translational Sciences (NCATS), 2022).

Among all 2,100 compounds or so, about 940 (45%) were called active. Not shown: some 48% with an inconclusive outcome. So high a share suggests a set chosen from earlier hits. Some of the results follow. A number with no mark means an inactive call. Calls follow the shape of the dose curve; as a rule, active = well fitted inhibition curve with a large enough effect; inconclusive = small, poorly fitted or top-dose-only effect; inactive = no such curve, though single readings can be large or run the other way.
Potency is read from the fitted curve at half-maximal effect.

The assay is described as follows: Confirmatory qHTS for Inhibitors of ATXN expression. Also: nearly all actives have a fitted effect of over 65% in size.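 As to activity change, negative = inhibition: 0% = DMSO vehicle wells and -100% = medium-only wells without cells.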 The settings on record: ATXN2-luciferase reporter cells, luminescence, 24 h; series mostly up to 11.5 µM; activity change, negative = inhibition: at the top concentration. An excerpt:
PI: Daniel Scoles Ph.D. University of Utah School of Medicine, Salt Lake City, Utah MLPCN Grant: NS073009 Spinocerebellar ataxia type 2 (SCA2) is a multisystem neurodegenerative disease caused by a dominantly acting mutation leading to expansion of a polyQ domain in the ataxin-2 protein (ATXN2). SCA2 patients develop progressive ataxia and later lose function in other neuronal systems. Prominent parkinsonian signs develop in some patients. Like many neurodegenerative disorders, no symptomatic or disease-modifying treatments are known. The primary objective of the proposed research is to identify compounds inhibiting ATXN2 expression and to test them for efficacy in SCA2 mouse models. We have developed a cell-based assay paired with an in vivo mouse model using identical luciferase expression constructs. This approach takes advantage of an ATXN2-luciferase transgene, with the luciferase gene flanked by the upstream and downstream portions of the ATXN2 gene. Here we describe a 5-7 dose quantitative high thoroughput screen (qHTS) for compounds lowering ATXN2 expression. We screened the NIH Molecular Libraries Small Molecule Repository (MLSMR) and NCGC's mechanistically annotated (MIPE) and drug repurposing (NPC) collections of compounds for lowering expression of an ATXN2-luciferase reporter in HEK-293 cells. The assay is a multiplexed cell viability assay to ensure target reduction in the absence of cytotoxicity. Secondary qHTS assays included a CMV-luciferase reporter expressed in HEK-293 cells as well as a biochemical assay using recombinant luciferase to detect inhibitors of the reporter enzyme. Compounds that inhibit ATXN2 expression but is not cytotoxic were selected for confirmatory and secondary screens.
PROTOCOL TABLE (as described by Inglese J, Shamu CE and Guy RK. 2007) SEQUENCE No. (e.g., 1, 2, 3, etc.); PARAMETER (e.g., Cells, Incubation, Reagent, etc.); VALUE; DESCRIPTION. 1; Cells; 4 uL; white, solid bottom, 1536-well Greiner assay plate. 2; Incubation; 2 hr; 37 degree C in 5% humidified CO2. 3; Compounds; 23 nL; Kalypsis pintool (Wako USA) equipped with a 1536-well pin head. 4; Incubation; 24 hr; 37 degree C in 5% humidified CO2. 5; Reagent; 1 uL; Gly-Phe-7-Amino-4-trifluoromethylcoumarin. 6; Incubation; 30 min; 37 degree C in 5% humidified CO2. 7; Detection; Fluorescence; ViewLux plate reader (PerkinElmer). 8; Reagent; 3 uL; SteadyGlo luciferase solution (Promega). 9; Incubation; 5 min; room temperature. 10; Detection; Luminescence; ViewLux plate reader (PerkinElmer). NOTES (numbers refer to Sequence numbers above) 1. […] expressing ATXN2-luciferase reporter were suspended in phenol-red free DMEM and dispensed in assay plates using a Multidrop Combi dispenser (Thermo Fisher Scientific). Wells containing medium only were plated on each plate, and values were used to normalize (100% inhibition) in the luciferase and CellTiter-Fluor assays. 2. Assay plates were incubated. Evaporation was prevented by covering assay plates with metal lids containing holes to allow gas diffusion. 3. Compounds were added in a dose response manner with the final concentrations of 57, 11.4, 2.28, 0.46, 0.091, 0.018, 0.0037 uM. Vehicle-only plates, with DMSO being pin-transferred to columns 5-48, were inserted uniformly at the beginning and the end of each library to monitor and record any shifts in assay performance. 5. 125 uM Gly-Phe-7-Amino-4-trifluoromethylcoumarin (MP Biomedicals) working concentration was used at a final concentration of 25 uM. 7. To assess cell viability; the assay plates were read using the ViewLux high-throughput CCD imager (PerkinElmer), wherein single end-point fluorescence measurement was acquired (excitation 405/10; emission 540/25 nm). 8. Detection reagent SteadyGlo Luciferase (Promega) was added to the assay plate. 10. Luminescence is then measured on the ViewLux imager equipped with a clear emission filter using a 2 sec exposure. […]
For orientation: In qHTS, concentration-response curves come from the screen itself.
In the case of `CSc1ncnc2c1ncn2CC(=O)C1CCC2C3CCC4=CC(=O)CCC4(C)C3CCC12C` (stereo not given), the Potency was 11.2 µM (active).

Regarding `CCOC(=O)c1c(C)oc2c(F)c(F)c(F)c(F)c2c1=O`, the Potency was 3.98 µM (active).

With `OC(c1ccccc1)(c1nc(-c2cc3ccccc3o2)cs1)C(F)(F)F` (stereo not given), the “activity change, negative = inhibition” value is 8.38% [at 57.5 µM].

In the case of `O=C(CNC(=O)C1COc2ccccc2O1)N/N=C/c1ccc(O)cc1O` (stereo not given), the Potency is 2.51 µM (active).

In the case of `Cc1nc(N/N=C/c2ccc(O)cc2O)cc(N2CCOCC2)n1`, the Potency was 11.2 µM (active).

Take `Cc1cc(C)cc(NC(=O)CSc2nc3nc(C)cc(C)c3c(=O)[nH]2)c1`: the Potency was 28.2 µM (active).

In the case of `O=C(C(Br)=Cc1ccccc1)c1ccccc1`, the Potency was 10 µM (active).

As to `Cc1cc(C(=O)N/N=C/c2cc(Br)cc([N+](=O)[O-])c2O)c2ccccc2n1`, the Potency was 3.16 µM (active).

Turning to `COc1ccc(CC(=O)Nc2nc(-c3ccc(F)c(F)c3)cs2)cc1OC`, the Potency is 4.47 µM (active).

`Cc1cc(N/N=C/c2ccccc2[N+](=O)[O-])nc(-n2nc(C)cc2C)n1`: the Potency was 3.16 µM (active).

On to `Cc1ccc(SC2=C(Sc3ccc(C)cc3)C(=O)c3ccccc3C2=O)cc1`, for which the “activity change, negative = inhibition” value was 6.96% [at 57.5 µM].

For the compound `Cn1cc(C(=O)c2ccc(Cl)cc2Cl)cc1C(=O)N/N=C(\N)COc1ccc(Cl)cc1`, the Potency is 11.2 µM (active).

Regarding `Cc1cnc(NC(=O)C2CC(=O)N(c3cccc(Cl)c3)C2)s1` (stereo not given), the Potency was 0.112 µM (active).

For `CC[n+]1c(/C=C/c2c[nH]c3ccccc23)ccc2cc(C)ccc21`, the Potency is 7.94 µM (active).

On to `COc1ccccc1C(=O)Nc1nc(-c2ccc(S(=O)(=O)N3CCOCC3)cc2)cs1`, for which the Potency is 3.98 µM (active).

`Fc1ccc2[nH]c3c(N4CCSCC4)ncnc3c2c1`: the Potency was 12.6 µM (active).

In the case of `CCn1c2ccccc2c2cc(/C=N/n3cnnc3)ccc21`, the Potency is 1.58 µM (active).

In the case of `O=C(NCC(=O)N1CC(O)CC1C(=O)N1CCCC1C(=O)OCc1ccccc1)OCc1ccccc1` (stereo not given), the Potency is 3.16 µM (active).

For the compound `OC(c1cc(F)cc(Cl)c1)c1ncc(-c2cccc(C(F)(F)F)c2)[nH]1` (stereo not given), the Potency was 3.16 µM (active).

On to `CC(=O)N1c2ccc(S(=O)(=O)N3CCC(C(=O)Nc4cccc(C(F)(F)F)c4)CC3)cc2CC1C` (stereo not given), for which the Potency was 14.1 µM (active).

For the compound `COc1cc(/C=N\NC(=O)CC#N)ccc1OC/C=C/c1ccccc1`, the Potency is 28.2 µM (active).

On to `COC(=O)Cc1[nH]n(-c2nc3ccccc3s2)c(=O)c1C(C)=Nc1ccc(C)cc1`, for which the “activity change, negative = inhibition” value is -90.6% [at 57.5 µM].

On to `Cc1[nH]c2ccccc2c1C1=NNC(=Nc2ccc(F)cc2)SC1`, for which the Potency was 31.6 µM (active).

For `COc1ccc(-c2cc(NC=O)c3ncc(-c4cccc(C(=O)NCCN(C)C)c4)n3c2)cc1`, the “activity change, negative = inhibition” value is -22.5% [at 57.5 µM].

As for `O=C(Nc1nc(-c2ccccc2)cs1)c1ccccc1NS(=O)(=O)c1ccc(F)cc1`, the Potency was 2 µM (active).

Consider `Cc1cc(SCC(=O)N/N=C/c2ccc(O)cc2O)nc2ccccc12`, for which the Potency was 11.2 µM (active).

In the case of `COc1ccc(C(=O)Cn2c(C(=O)/C=C/c3ccccc3)nc3ccccc32)cc1`, the Potency was 2.82 µM (active).

Consider `OC(c1ccccc1)(c1nc(-c2ccc3ccccc3c2)cs1)C(F)(F)F` (stereo not given), for which the “activity change, negative = inhibition” value was 26.4%.

Consider `Cc1ccc(CN2CCSc3ccc(C(=O)NC4CCN(Cc5ccccc5)CC4)cc32)cc1`, for which the Potency was 3.16 µM (active).

For the compound `CN(C)C(=O)c1cccc(-c2cnc3c(NC=O)cc(-c4ccccc4N(C)C)cn23)c1`, the “activity change, negative = inhibition” value was -13%.

Take `COc1cccc(OCC(=O)Nc2cc(Cl)ccc2Oc2ccccc2)c1`: the “activity change, negative = inhibition” value was -25.3%.

Consider `CC(C)CC(=O)NC(c1cccs1)c1ccc2cccnc2c1O` (stereo not given), for which the Potency is 0.398 µM (active).

On to `COc1ccc(Cl)cc1C(Nc1cccnc1)c1ccc2cccnc2c1O` (stereo not given), for which the Potency is 12.6 µM (active).

For `COCC(C)n1c(C)cc(C(=O)COC(=O)c2cccn2C)c1C` (stereo not given), the Potency is 2.24 µM (active).

Take `c1ccc(CN=C(NCc2ccccc2)NCc2ccccc2)cc1`: the Potency is 28.2 µM (active).

In the case of `Cc1cc(C)c(S(=O)(=O)/N=C2\C=C(Nc3ccc(C(=O)O)cc3)C(=O)c3ccccc32)c(C)c1`, the Potency is 1.78 µM (active).

`COc1cccc(/C=N/NC(=O)c2cc(-c3ccccn3)nc3ccccc23)c1O`: the Potency was 2.82 µM (active).

Turning to `CCN1C(=O)C(CC(=O)Nc2ccc(OC)cc2)N(CCc2ccc(F)cc2)C1=S` (stereo not given), the Potency was 2.82 µM (active).

Take `Cc1cccc(NC2=Nc3ccccc3N3C2=Nc2c(c(C)nn2-c2ccccc2)C3c2ccc(O)c(O)c2)c1` (stereo not given): the Potency was 3.55 µM (active).

With `CC(=O)C(C(C)=O)c1c(Cl)c(O)c(O)c2c(C(=O)c3ccccc3)coc12`, the Potency was 5.62 µM (active).

As to `CCOC(=O)N(C)c1c(CC)nc2c(OCc3ccccc3OC)cccn12`, the “activity change, negative = inhibition” value is -25.4% [at 57.5 µM].

Turning to `CN(C)C(=O)c1cccc(-c2cnc3c(NC=O)cc(-c4ccc(F)cc4)cn23)c1`, the “activity change, negative = inhibition” value was -12%.

`CC[C@H]1CN2CCc3cc(OC)c(OC)cc3C2C[C@@H]1C[C@H]1NCCc2cc(OC)c(OC)cc21` (stereo not given in full): the Potency was 0.316 µM (active).

As to `CCc1nc2ccc(C(=O)Nc3cc(-c4ccccc4)ccc3OC)cn2c1N(CC)CC(=O)N(C)C`, the Potency is 28.2 µM (active).

Consider `COc1cc(/C=C/CN2CCC(C(=O)NC(c3ccc(F)cc3)c3ccc4ccccc4n3)CC2)ccc1OC(C)=O` (stereo not given), for which the Potency is 17.8 µM (active).
